# From PubChem BioAssay (NCATS)
# Results filed as inconclusive are left out. Entries that show only a call come without a potency. Active and inactive are the calls of the source. Calls follow the shape of the dose curve; as a rule, active = well fitted curve in the direction sought with a large enough effect; inconclusive = small, poorly fitted or top-dose-only effect, or another doubt; inactive = no such curve, though single readings can be large; an effect the other way counts as inactive or inconclusive.
# What was measured:
# [1] = Primary qHTS for inhibitors of nuclear receptor binding SET domain protein 2 (NSD2) in an RCH-ACV wild type WT cells (2C) (AID 1645877); also: nearly all actives have a fitted effect of over 70% in size; also: potency is read from the fitted curve at half-maximal effect
# [2] = target: Glutathione peroxidase 1 (Homo sapiens) (UniProt P07203); assay: Primary qHTS Assay for Inhibitors of Recombinant Selenoprotein Glutathione Peroxidase 1 (GPX1) (AID 1845191); also: nearly all actives have a fitted effect of over 65% in size; also: potency is read from the fitted curve at half-maximal effect
# Sequence of Glutathione peroxidase 1 (Homo sapiens) (P07203 whole entry, looked up): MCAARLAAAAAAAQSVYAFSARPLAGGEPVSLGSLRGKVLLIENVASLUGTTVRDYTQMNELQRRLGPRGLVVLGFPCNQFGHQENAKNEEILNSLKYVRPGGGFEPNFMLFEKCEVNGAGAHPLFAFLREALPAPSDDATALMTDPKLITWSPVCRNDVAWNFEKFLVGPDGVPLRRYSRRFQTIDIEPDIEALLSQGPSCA
# Summary of the method: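 GR-coupled readout: NADPH consumption tracked by fluorescence, ex 340/em 450 nm, at t=0 and after 15 min at RT. Final mix 10 nM GPX1, 1 mM GSH, 0.5 mM CHP, 0.5 mM NADPH, 100 nM GR, 0.01% BSA, following 30 min enzyme–compound preincubation.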
# [3] = target: Phospholipid hydroperoxide glutathione peroxidase GPX4 (Homo sapiens) (UniProt P36969); assay: Primary qHTS Assay for Inhibitors of Recombinant Selenoprotein Glutathione Peroxidase 4 (GPX4) (AID 1845192); also: series mostly up to about 50 µM; nearly all actives have a fitted effect of over 65% in size
# Sequence of Phospholipid hydroperoxide glutathione peroxidase GPX4 (Homo sapiens) (P36969 whole entry, looked up): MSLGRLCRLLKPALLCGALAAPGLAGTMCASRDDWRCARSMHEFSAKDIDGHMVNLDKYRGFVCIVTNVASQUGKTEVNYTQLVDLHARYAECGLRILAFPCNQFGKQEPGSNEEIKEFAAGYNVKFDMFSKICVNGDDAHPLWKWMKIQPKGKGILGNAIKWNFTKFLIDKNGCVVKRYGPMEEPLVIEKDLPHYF
# Summary of the method: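 Steps: GPX4 plus compound, 30 min RT; add GR/GSH/NADPH master mix; start with cumene hydroperoxide; read 340/450 nm fluorescence at 0 and 15 min. Finals were 200 nM GPX4, 1 mM GSH, 0.5 mM CHP, 0.5 mM NADPH, 100 nM GR.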
# [4] = target: Luciferin 4-monooxygenase (Photinus pyralis) (UniProt P08659); assay: Primary firefly luciferase (FLuc) qHTS assay for identification of artifact compounds. (AID 1845220); also: nearly all actives have a fitted effect of over 60% in size; also: potency is read from the fitted curve at half-maximal effect
# Summary of the method: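 Enzymatic FLuc inhibition assay: compounds pre-exposed to luciferin/ATP (10 uM each) for 15 min, then purified P. pyralis enzyme at 10 nM added. Read-out: luminescence at 5 min.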
# [5] = Primary fluorescence-based thiol-reactive (MSTI) qHTS assay for identification of artifact compounds. (AID 1845221); also: nearly all actives have a fitted effect of over 65% in size; also: potency is read from the fitted curve at half-maximal effect
# Summary of the method: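 Compounds were incubated 1 h at room temperature in the dark with the MSTI probe (4 uM) in PBS pH 7.4, 2% DMSO. Signals were normalized between Acetyl-MSTI and MSTI.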
# [6] = Primary redox qHTS assay for identification of artifact compounds. (AID 1845223)
# Summary of the method: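 Redox-cycling detection via DTT (250 uM final) oxidation coupled to Amplex Red (25 uM)/HRP (250 mU/mL) in HBSS. 15 min preincubation plus 30 min after DTT, room temperature. Ex/Em 525/598 nm; 4-parameter Hill fit against DMSO and 10 uM DA3003.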
# [7] = tested on: Nanoluciferase (engineered Oplophorus gracilirostris luciferase); assay: Primary Nanoluciferase (NLuc) qHTS assay for identification of artifact compounds. (AID 1845222);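 also: NLuc secreted into diluted conditioned medium of S16 cells; series mostly up to about 54 µM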
# Summary of the method: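 S16 cell supernatant NLuc, 1:55; cpds qHTS; 15 min RT dark; Nano-Glo substrate 1:100, 5 min; luminescence; Hill fit of % inhibition.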
Compound,Potency [1],Potency [2],Potency [3],Potency [4],Potency [5],Potency [6],Potency [7]
CCOC(=O)c1cc(C#N)c(N2CCC(C(=O)NS(=O)(=O)Cc3ccccc3)CC2)nc1C,inactive,inactive,inactive,inactive,inactive,inactive,
CC12CCC3c4ccc(OC5OC(C(=O)O)C(O)C(O)C5O)cc4CCC3C1CCC2O (stereo unspecified),inactive,inactive,inactive,inactive,inactive,inactive,inactive
O=C(O)[C@H](Cc1ccc(Nc2nccc3ccncc23)cc1)NC1=C(Br)C(=O)C12CCCCC2,inactive,inactive,inactive,inactive,,,inactive
CC1=C(CCC(C)CC(=O)O)[C@@]2(C)CCCC(C)(C)C2CC1=O (stereo partly specified),inactive,inactive,inactive,inactive,inactive,inactive,inactive
CC(C)CC(=O)O[C@@H]1OC=C(CO[C@@H]2O[C@H](CO)[C@@H](O)[C@H](O)[C@H]2O)[C@H]2[C@@H]3O[C@H]3[C@@](O)(CO)[C@@H]12,inactive,inactive,inactive,inactive,inactive,inactive,inactive
CC(C)(C)OC(=O)N1CCC(OCc2nc(-c3ccncc3)no2)CC1,inactive,inactive,inactive,inactive,inactive,inactive,inactive
Cc1ccc(NC(=O)Nc2cc(C(F)(F)F)ccc2F)cc1Nc1ccc2c(c1)NC(=O)/C2=C\c1ccc[nH]1,20.5 µM (active),inactive,inactive,inactive,1.34 µM (active),inactive,
CC12CCC3c4ccc(O)cc4CCC3C1CC(OC1OC(C(=O)O)C(O)C(O)C1O)C2O (stereo unspecified),inactive,inactive,inactive,inactive,inactive,inactive,
CC1CCC23COC(=O)C2=CC(O)CC3C1(C)CCC1=CC(O)OC1=O (stereo unspecified),inactive,inactive,inactive,inactive,,,inactive
C=C1C(OC2OCC(O)C(O)C2O)CC2C(C)(C)C(O)CCC2(C)C1CC/C(C)=C\CO (stereo unspecified),8.93 µM (active),inactive,inactive,inactive,,,inactive
CC(O)CCC1C(CO[C@@H]2O[C@H](CO)[C@@H](O)[C@H](O)[C@H]2O)CC(O)CC1(C)C (stereo partly specified),inactive,inactive,inactive,inactive,,,inactive
CC(C)(C)Nc1nc(Nc2ccc(C(N)=O)cc2)cc(N)c1C#N,1.45 µM (active),22.7 µM (active),inactive,inactive,,,inactive
CC1C(=O)CC2C3CCC(C(=O)O)C12CC3(C)CO (stereo unspecified),inactive,inactive,inactive,inactive,,inactive,inactive
C=C1C(O)CC2C(C(=O)O)=COC(O[C@@H]3O[C@H](COC(=O)/C=C/c4ccc(O)cc4)[C@@H](O)[C@H](O)[C@H]3O)C12 (stereo partly specified),inactive,inactive,inactive,inactive,,,inactive
CC(C)=CCC/C(C)=C/Cc1ccc(O)c(C2OC(=O)c3cc(C(=O)O)cc(O)c32)c1O (stereo unspecified),inactive,inactive,inactive,inactive,,,inactive
C/C=C/C1=CC2=C(CO1)C(=O)C(C)(O)C(OC(=O)c1c(C)cc(OC)cc1O)C2 (stereo unspecified),4.5 µM (active),inactive,inactive,inactive,,,inactive
C[C@@H]1CC[C@]2(C(=O)O)CC[C@]3(C)C(=CCC4[C@@]5(C)C[C@@H](O)[C@H](O)[C@@](C)(CO)C5CC[C@]43C)C2[C@]1(C)O (stereo partly specified),inactive,inactive,inactive,inactive,,,inactive
CC(C)(C)c1ccc(S(=O)(=O)Nc2ccc(Cl)cc2C(=O)c2cc[n+]([O-])cc2)cc1,inactive,inactive,inactive,inactive,,inactive,inactive
Nc1nc(Nc2ccc(S(N)(=O)=O)cc2)n(C(=S)Nc2c(F)cccc2F)n1,inactive,inactive,inactive,inactive,,inactive,inactive
CN1CCN(Cc2ccc(-c3cnc4[nH]cc(-c5ccc6[nH]ccc6c5)c4c3)cc2)CC1,1.45 µM (active),inactive,inactive,6.75 µM (active),,inactive,inactive
COc1ccc(/C=C/C(=O)O[C@@H]2[C@@H](O)[C@H](C)O[C@@H](O[C@H]3[C@@H]4C=CO[C@@H](O[C@H]5O[C@@H](CO)[C@H](O)[C@@H](O)[C@@H]5O)[C@@H]4[C@@]4(CO)O[C@@H]34)[C@@H]2OC(C)=O)cc1,inactive,inactive,inactive,inactive,,,inactive
CC(O)/C=C/C1OC(=O)CC1Nc1ccc(C(=O)O)cc1 (stereo unspecified),inactive,inactive,inactive,inactive,,,inactive
COc1cc(/C=C/CO)cc(OC)c1O[C@@H]1O[C@H](CO[C@@H]2O[C@H](CO)[C@@H](O)[C@H](O)[C@H]2O)[C@@H](O)[C@H](O)[C@H]1O,inactive,inactive,inactive,inactive,,inactive,inactive
